Results reported in PubChem BioAssay AID624300 (Southern Research Specialized Biocontainment Screening …, 2012).
Hit rate of the full screen: of about 2,400 compounds, about 360 (15%) were called active.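 Rule for the calls: active = viability falls under 70% at one or more tested concentrations, taken as toxicity; inactive = viability stays over 70% at every dose.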 Not all results are given here. Entries with a potency or affinity are not part of this list.

assay: HeLa cell cytotoxicity, dose response, cytotoxicity control for MgcRacGAP inhibitor project (AID 624300); conditions: CellTiter-Glo luminescence, 24 h; series mostly up to 100 µM; viability: at the top concentration;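 note: 100% = median of untreated control wells on the same plate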

SMILES | viability
CCN(CC)c1ccc(NC(=O)COC(=O)Cc2ccsc2)cc1 | 101% (inactive)
Nc1c(/C=C2/C=CC(=O)C(O)=C2)c(=O)nc2sc(CC(=O)N3CCCC3)nn12 | 101% (inactive)
CC(=O)Nc1ccc(OC(=O)Cc2ccc(Cl)cc2)cc1 | 101% (inactive)
OCCCNC(=S)Nc1ccc(Nc2ccccc2)cc1 | 99.7% (inactive)
COc1cc(OC)c(OC)cc1CN1CCN(C(=O)c2cccc3ccccc23)CC1 | 81.6% (inactive)
O=c1cc(-c2ccc(O)c(O)c2)oc2cc(O)c(C3OC(CO)C(O)C(O)C3O)c(O)c12 (stereo not drawn) | 103% (inactive)
Oc1ccc(N2CCN(C(=S)NCCc3ccccc3)CC2)cc1 | 119% (inactive)
CC1(C)CNc2cc(N)ccc2S1 | 106% (inactive)
Nc1n[nH]c(=S)n1/N=C1/C(=O)Nc2ccccc21 | 102% (inactive)
CC(C)N1CCN(C(=O)c2cccc(Cl)c2)CC1 | 102% (inactive)
Fc1ccc(CNCc2ccccc2Cl)cc1 | 96.2% (inactive)
CCN1CCN(CCCOc2ccc(Cl)cc2Br)CC1 | 99.2% (inactive)
C=CCc1cc(Cl)ccc1OCCN(C)C | 97.9% (inactive)
Oc1ccc2ccc(Cl)cc2c1 | 105% (inactive)
CCn1nc(C)c(Br)c1C(=O)Sc1ccccc1Cl | 86.9% (inactive)
Cc1c(NC(=O)CNCc2ccc3c(c2)OCO3)c(=O)n(-c2ccccc2)n1C | 99.1% (inactive)
Nc1ccc(N=Nc2ccc(N)cc2)cc1 | 103% (inactive)
COc1cccc(OC)c1NC(=O)CN1CCN(C)CC1 | 100% (inactive)
COc1ccc(/C=N/NC(=O)c2cnccn2)cc1O | 98.4% (inactive)
O=C(CNCc1ccco1)Nc1cccc(S(=O)(=O)N2CCCCC2)c1 | 103% (inactive)
Cc1cn([C@H]2C[C@H](O)[C@@H](CNCC3=Cc4cc(O)ccc4OC3)O2)c(=O)[nH]c1=O | 103% (inactive)
CCN(c1ccccc1)S(=O)(=O)c1ccc(Cl)c(NC(=O)CN(C)C2CCN(C)CC2)c1 | 95.9% (inactive)
CN1CCC(N(C)CC(=O)Nc2ccc3c(c2)OC(F)(F)O3)CC1 | 101% (inactive)
COc1cc(/C=C/C(=O)OCC(=O)N2CCN(C(=O)c3ccco3)CC2)ccc1O | 102% (inactive)
CCn1c(=O)c2c3c(sc2n2c(=S)[nH]nc12)CCC3 | 84.2% (inactive)
CC1(C)OC(C)(C)/C(=C/Nc2ccc(O)cc2)C1=O | 99.8% (inactive)

SMILES | viability
COc1cc(C(=O)N/N=C(\C)c2ccc(NC(=O)Cc3ccccc3)cc2)ccc1O | 103% (inactive)
O=C(Nc1ccc(O)cc1)c1ccccc1OCc1ccccc1 | 101% (inactive)
c1cc(CN2CCN(C3CCCCCC3)CC2)ccn1 | 101% (inactive)
O=C1CC(Nc2ccc(N3CCOCC3)cc2)C(=O)N1Cc1ccccc1 (stereo not drawn) | 106% (inactive)
CSc1ccccc1NC(=O)CNCCCN1CCOCC1 | 99.5% (inactive)
COc1cc(CC(=O)OCC(=O)Nc2ccc(N(C)C)cc2)cc(OC)c1OC | 103% (inactive)
Cc1cc(-c2n[nH]c(=S)n2/N=C/c2cccs2)n[nH]1 | 89.2% (inactive)
CCCCNCC#CCOc1cc(C)ccc1C(C)C | 87.9% (inactive)
C=CCNCC(O)COc1ccc(C(C)=O)cc1OC (stereo not drawn) | 98.9% (inactive)
O=C(CNCc1ccco1)Nc1ccc(N2CCCCCC2)cc1 | 83.5% (inactive)
Cc1ccccc1OCCN1CCCC1 | 101% (inactive)
CC1CN(CCCCOc2ccc(Cl)c3ccccc23)CC(C)O1 (stereo not drawn) | 83.8% (inactive)
COc1cc(C2NC(=O)C(C#N)=C(S)N2c2ccc(C)cc2)ccc1OC(C)C (stereo not drawn) | 99.7% (inactive)
Nc1ccc2ccc(O)cc2c1 | 96.5% (inactive)
CCOc1cc(/C=C(\C#N)C(=O)NCc2cccnc2)ccc1O | 94.7% (inactive)
CCOc1cc(/C=C(\C#N)C(=O)NCC2CCCO2)ccc1O (stereo not drawn) | 96.2% (inactive)
O=C(CCC1CCCC1)N1CCN(C2CCCC2)CC1 | 90.8% (inactive)
CC(C)(C)c1cc(C(=O)N/N=C/c2ccc(O)cc2)n(-c2ccccc2)n1 | 105% (inactive)
Cc1cccc2sc(NNC(=O)c3cc(=O)c4ccccc4o3)nc12 | 80.6% (inactive)
COc1ccc(NC(=S)NCC2CCN(c3ccc(OC)cc3)C2)cc1 (stereo not drawn) | 110% (inactive)
C=CCc1cc(Cl)ccc1OCCn1ccnc1 | 101% (inactive)
CCOc1cc(/C=N/NC(=O)CN2CCCCC2)ccc1O | 98.7% (inactive)
O=C1CSC(=Nc2ccc(O)cc2)N1c1ccc(O)cc1 | 112% (inactive)
COc1ccc(NC2CCCN(C(=O)c3cc(C)nc4cc(F)ccc34)C2)cc1 (stereo not drawn) | 102% (inactive)
Cc1c(N=Nc2ccc(N(C)C)cc2)c(=O)n(-c2ccccc2)n1C | 103% (inactive)
O=C(N/N=C/c1ccc(O)cc1)c1cc[n+](Cc2ccccc2)cc1 | 102% (inactive)

SMILES | viability
O=C(N/N=C/c1ccc(N2CCOCC2)s1)c1ccc(O)cc1 | 101% (inactive)
CN(C)c1ccc(N=c2sc3ccccc3n2C)cc1 | 87.8% (inactive)
CCc1nnc(NC(=O)CSCc2cc(=O)n3ccsc3n2)s1 | 97.5% (inactive)
COc1ccc([C@H]2CN(c3ccc(OC)cc3)C(=O)[C@@H]2CC(=O)Nc2ccccc2)cc1 | 92.8% (inactive)
COc1cc(/C=N/NC(=O)C2(O)c3ccccc3-c3ccccc32)ccc1O | 105% (inactive)
O=C1C=CC(=O)N1c1ccc(Nc2ccccc2)cc1 | 101% (inactive)
O=C(O)C1CCN(Cc2cnn(-c3ccccc3)c2-n2cccc2)CC1 | 104% (inactive)
COc1cc(/C=N/NC(=O)c2ccc3c(c2)OCO3)ccc1O | 94.8% (inactive)
COc1ccc(CCNCCN2CCOCC2)cc1 | 106% (inactive)
CN=c1scc(C)n1/N=C/c1ccc(O)cc1O | 83.2% (inactive)
CN=c1scc(-c2ccco2)n1/N=C/c1ccc(O)c(O)c1 | 97.5% (inactive)
CN=c1scc(-c2ccc(F)cc2)n1/N=C/c1ccc(O)c(O)c1 | 90.5% (inactive)
Oc1ccc(/C=N/NC(=S)Nc2cccnc2)c(O)c1 | 98.1% (inactive)
COC(=O)c1[nH]c2ccccc2c1NC(=O)Oc1ccccc1 | 88.4% (inactive)
Nc1ccc(N2CCOCC2)c(Cl)c1 | 102% (inactive)
CC(=Nc1ccc(O)cc1)c1sc2ccccc2c1O | 112% (inactive)
Oc1ccc(N=Cc2cc(Br)c(N3CCOCC3)o2)cc1 | 103% (inactive)
COc1ccccc1Nc1n[nH]c(=S)s1 | 92.9% (inactive)
O=C(Cn1c(C(=O)NCc2ccco2)cc2sccc21)c1ccccc1 | 93.1% (inactive)
COc1ccc(C=NNC(=O)c2cc(C)oc2C)cc1O | 81% (inactive)
Cc1c(C(=O)N/N=C/c2ccc(O)cc2)sc(=S)n1C | 106% (inactive)
Cc1nonc1C(=O)N/N=C/c1ccc(O)c(O)c1 | 91.9% (inactive)
Oc1cc(O)c2c(c1)O[C@H](c1ccc(O)c(O)c1)[C@H](O)C2 | 102% (inactive)
CCOC(=O)c1c(OCC)[nH]c2c1cc(O)c1ccccc12 | 98.7% (inactive)
c1coc(CSSCc2ccco2)c1 | 105% (inactive)
COc1cc(/C=N/n2nnnc2N)ccc1O | 93.9% (inactive)
